Article PMC7819943, “Rice protein-binding microarrays: a tool to detect cis-acting elements near promoter regions in rice”
The full ranking holds about 68,000 sequences; the median of “fluorescence intensity (a.u.)” is about 9,100, and the highest 2% start at about 16,000. Only a selection was taken, and the highest values are over-represented in it overall.

Biological target: OsWRKY34 (Oryza sativa, UniProt Q0JBA9 1-250)
Test: protein-binding microarray (RPBM); PBS, 2% BSA, 51.3 ng/ul salmon testes DNA, 50 uM zinc acetate, 200 nM TF, 25 C, 1 h; high values mean tight binding
Details: protein: recombinant; tags: N-terminal polyhistidine and DsRed monomer fusion (pET32a); label: CyDye5-dUTP incorporated in the synthesized complementary strand; 3' TTTTT single-stranded linker to array surface; dsDNA, one strand shown
Method in brief: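 Binding signal here means per-feature fluorescence intensity in arbitrary units. The values were read on an Axon 4000B scanner after a custom Agilent array, double-stranded by primer extension with Cy5-dUTP, was incubated with 200 nM protein at 25 °C for 1 h in PBS with 2% BSA, salmon testes DNA and 50 µM zinc acetate, then washed. The proteins were transcription factors with an N-terminal polyhistidine tag and DsRed, expressed in E. coli BL21-CodonPlus and purified on Ni–NTA.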

Chain of OsWRKY34 (Q0JBA9 entry or part of it): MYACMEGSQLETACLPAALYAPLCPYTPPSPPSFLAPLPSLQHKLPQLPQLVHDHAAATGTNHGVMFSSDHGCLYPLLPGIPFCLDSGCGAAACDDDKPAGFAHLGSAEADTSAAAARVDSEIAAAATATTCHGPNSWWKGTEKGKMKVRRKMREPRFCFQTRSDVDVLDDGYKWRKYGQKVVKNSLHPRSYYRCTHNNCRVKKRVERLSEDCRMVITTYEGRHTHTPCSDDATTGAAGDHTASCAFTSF

Sequence	binding signal
AATGGTCAAACACGTATTTAAAAAGTCAACGGTGTCAAACCGGAGTCACCTAGTGCAG	14100 fluorescence intensity (a.u.)
AAACTTGAAGAAATTTGACTTTAGCTAAAGTCAAAACATCCGGAGTCACCTAGTGCAG	10600 fluorescence intensity (a.u.)
TCTGCGCTCCCGCATGCCGGCCGCTGAATCATCGTCAATCCGGAGTCACCTAGTGCAG	9000 fluorescence intensity (a.u.)
TCTTCGGCCTCTCCGCCTCCGCCATTGACAGCGTTGACCACGGAGTCACCTAGTGCAG	18300 fluorescence intensity (a.u.)
TCATCTCATCTCTCTCGTTTTTATATGCACGTTTTTCAAACGGAGTCACCTAGTGCAG	9530 fluorescence intensity (a.u.)
CTCCGTTTTCACCCCTATGTATAGTTTATATGTAAATTGCCGGAGTCACCTAGTGCAG	8830 fluorescence intensity (a.u.)
CAGAGTGCAAGCCAATCATCGCCACCACGCTACGCTACACCGGAGTCACCTAGTGCAG	8130 fluorescence intensity (a.u.)
ATACTTAATTAATCATTCGCTAATGGACCACTCTGTTTTCCGGAGTCACCTAGTGCAG	8430 fluorescence intensity (a.u.)
CTTTGCTCACTCTTTCTTTTCTCTTCAGGTCTCCATTCTTCGGAGTCACCTAGTGCAG	12200 fluorescence intensity (a.u.)
CTCATCTCACCCGTCACTACTGCACTGCGCACCATTGCCGCGGAGTCACCTAGTGCAG	8540 fluorescence intensity (a.u.)
ATCTTCGGTGTACTATTGGGTCATGATTTGACCCATCTAACGGAGTCACCTAGTGCAG	24900 fluorescence intensity (a.u.)
GGATGAGGAGGAGGGTGTGGAGGAGGAGGAGGAGGAGGTGCGGAGTCACCTAGTGCAG	11500 fluorescence intensity (a.u.)
TCCCCTACCGCTGCCCACCGCCGTCCACCACCGCCTTTCTCGGAGTCACCTAGTGCAG	17000 fluorescence intensity (a.u.)
GTGTGTGCATGCTGATAGCTTGGTCTCTTGAGGATAATTGCGGAGTCACCTAGTGCAG	9730 fluorescence intensity (a.u.)
ATACTCGAGATGGGCGCTTGGTACTTGCATGTTTCCATTCCGGAGTCACCTAGTGCAG	8680 fluorescence intensity (a.u.)
GGCGCCGTCGTCTTCTTTCCCACGCCGCCGCCGCCGTCAACGGAGTCACCTAGTGCAG	8600 fluorescence intensity (a.u.)
CTTGGTTTCTTGTTGTGCAACTCTCGTCGTCTCGTTCATCCGGAGTCACCTAGTGCAG	11500 fluorescence intensity (a.u.)
AGTTCTTGGAGTCACATGGTTGGTGGTGGTGTGGGCAGTTCGGAGTCACCTAGTGCAG	14200 fluorescence intensity (a.u.)
CGACTCCGACCTCTGCTCTCTTCCTTTTACACCCCATATCCGGAGTCACCTAGTGCAG	11100 fluorescence intensity (a.u.)
GAGGAGGTGGTGGCGCGGCGTTCTTGGGGCTGGAGAGGGTCGGAGTCACCTAGTGCAG	8790 fluorescence intensity (a.u.)
TCTTCGTATAAAAAGTATGACGCCGTTGACTTTTCATATACGGAGTCACCTAGTGCAG	14500 fluorescence intensity (a.u.)
CCTCATTAGCTAGCTTTTTAGGGTGGGGAAGGCCCTTTACCGGAGTCACCTAGTGCAG	12700 fluorescence intensity (a.u.)
CTCTACTATCGATCTTTTTTCCACGTCGGTCGCGGCTTTTCGGAGTCACCTAGTGCAG	9580 fluorescence intensity (a.u.)

Sequence	binding signal
CGTGCATCCGCTGCGCTGTGCTGCCATTTCTCTTCAGCTTCGGAGTCACCTAGTGCAG	10600 fluorescence intensity (a.u.)
CAACGTTGACCCGGGTTGACCCACGGTTCTTCAACAAATGCGGAGTCACCTAGTGCAG	20700 fluorescence intensity (a.u.)
CTAGTTGTGTTTGTTAATTTCTTTCTATACATGGGTTACCCGGAGTCACCTAGTGCAG	11700 fluorescence intensity (a.u.)
TTCGTTTCTGGCTTTTTCGTCGTGTTCCGATTTCAATCTCCGGAGTCACCTAGTGCAG	12700 fluorescence intensity (a.u.)
CTAGCTTTGAGGTGGAGGTGGTGGTGGAGGAGGAGGAGGACGGAGTCACCTAGTGCAG	12600 fluorescence intensity (a.u.)
TTTTTTTCGGTCTCAATATTTTTTTTTCTCACGTCTTTCGCGGAGTCACCTAGTGCAG	10800 fluorescence intensity (a.u.)
ATCACTTTATGCGCACTTTTCTTTGACGCCTTCCACAATTCGGAGTCACCTAGTGCAG	9560 fluorescence intensity (a.u.)
CCGATTCCCTGCCGCATCTGCCCGTTGCCCTCGCGCCCGGCGGAGTCACCTAGTGCAG	8880 fluorescence intensity (a.u.)
ACCTAATATTTCCCGTGTTCTCTTCTACGAAAACGTATTTCGGAGTCACCTAGTGCAG	10500 fluorescence intensity (a.u.)
AGAGGGATGGGTGTTTGATTGGAGTGGGTTGGGAGCCATGCGGAGTCACCTAGTGCAG	9390 fluorescence intensity (a.u.)
TTTTTTTCTCTTTCTTTTTTCTTTTCTTCGTTTTCTTTCACGGAGTCACCTAGTGCAG	9230 fluorescence intensity (a.u.)
CTATTGGCTCATACCTTTTTTCAGTGGCTGGGTGTAGGTTCGGAGTCACCTAGTGCAG	8840 fluorescence intensity (a.u.)
CCATCCCGCCGCCACCGCCGCCGCCGCCGCCTCATCCTCCCGGAGTCACCTAGTGCAG	9300 fluorescence intensity (a.u.)
CTCCGTTTTTTAATAGATGACACCGTTGACTTTTTCTCACCGGAGTCACCTAGTGCAG	30600 fluorescence intensity (a.u.)
TTTCACTTGCTTGTTTTTCATGTCCACACTTCCCAACTCACGGAGTCACCTAGTGCAG	16600 fluorescence intensity (a.u.)
GCTGTCGTCCCTGCTGTTCTTGGTGTGCTTCTTCACTGTCCGGAGTCACCTAGTGCAG	13600 fluorescence intensity (a.u.)
CGATCGATCGATCGCGCGCCTCCGCCTATAAATTCTTGCCCGGAGTCACCTAGTGCAG	8230 fluorescence intensity (a.u.)
CTGTTCCATTTCTCCTTGTTGCATCAGTAACTCCAAACCACGGAGTCACCTAGTGCAG	12200 fluorescence intensity (a.u.)
GCCTACTCCTACTTGTACATACTTGCTTTTTTTTTTTTTCCGGAGTCACCTAGTGCAG	17500 fluorescence intensity (a.u.)
GGGTGAAAATGTCTGGTTTTGTGGTTTAAGGGTGTAATTCCGGAGTCACCTAGTGCAG	8700 fluorescence intensity (a.u.)
CCTCCGTTTCAAAATATTTGACACCGTTGACTTTTTAGTACGGAGTCACCTAGTGCAG	14100 fluorescence intensity (a.u.)
GGTTTAGGCTGTGTTTAGTTCTTTTTTTAATTTTTTTTAACGGAGTCACCTAGTGCAG	16500 fluorescence intensity (a.u.)
GCCATTCCACATCAGTCCGTGCCGCTCTCTGCCCATTCTCCGGAGTCACCTAGTGCAG	18900 fluorescence intensity (a.u.)
